# Results reported in PubChem BioAssay.
# Several values for one entry are separate records, joined by “and”; a condition that tells them apart may be missing. Equal values may be shown once. Activity calls are given as the source filed them. Unless noted, the rule behind the calls is not given here.
# Key:
# [1] = liver-stage malaria parasite load reduction – cell-based, known kinase inhibitor set, luminescence, hepatoma host viability (AID 624392); conditions: Plasmodium liver stage in hepatoma cells, luciferase luminescence, concentration not given here; liver cell % of control: measured here: host liver cell viability; parasite % of control: stronger effect = lower value;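 note: infected cells incubated roughly two days before readout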
# [2] = system: Hepatitis C virus NS3 helicase; test: blockers of NS3h binding to ssDNA – biochemical, fluorescence polarization, LOPAC1280 library, primary screen (AID 687035; in the data active = inhibition above about 37%); conditions: Purified HCV NS3 helicase, Cy5-dT15 ssDNA binding fluorescence polarization; stronger effect = higher value; concentration not given here
# [3] = compounds altering Cy5-DNA-NS3h complex signal – biochemical, LOPAC1280, artefact control for HCV NS3 helicase inhibitor project (AID 687037); conditions: Cy5-DNA-NS3h complex fluorescence interference counterscreen
SMILES,liver cell % of control [1],parasite % of control [1],inhibition [2],fluorescence ratio (interference) [3]
Nc1ccc(-c2cnc(N)c(C(=O)c3cccnc3)n2)cn1,97.9%,132% (inactive),–,–
CCN1CCN(Cc2ccc(C(=O)Nc3ccc(C)c(NCc4cnc(NC(=O)OC)cn4)c3)cc2C(F)(F)F)CC1,105%,107% (inactive),–,–
C=CC(=O)N1CCCC(Nc2nc(Nc3ccc(N(C)C(=O)CC)cc3C)nc3nc[nH]c23)C1 (stereo not given),105%,93.2% (inactive),–,–
NS(=O)(=O)c1ccc(-c2ccc(C=C3SC(=O)NC3=O)o2)cc1,89%,18.1% (active),–,–
CN(C)C1=NC(=O)C(=Cc2ccc(-c3ccc(S(N)(=O)=O)cc3)o2)S1,99.8%,84.6% (inactive),–,–
Cn1cc(C=C2C(=O)Nc3cccnc32)c2ccccc21,314% and 107% and 104%,4.91% (inactive) and 51.8% (inactive) and 41.5% (inactive),–,–
Cc1cn(-c2cc(C(=O)Nc3ccc(C)c(NC(=O)N4CCNC4=O)c3)cc(C(F)(F)F)c2)cn1,98.1%,72.3% (inactive),–,–
O=C(Nc1ccc(-c2csc(Nc3ccc(Cl)cc3)n2)cc1)c1cc([N+](=O)[O-])cc(C(F)(F)F)c1,106%,97.2% (inactive),–,–
NS(=O)(=O)c1ccc(-c2cccc(C=C3SC(=O)NC3=O)c2)cc1,87.7%,17% (inactive),–,–
Cc1nc(Nc2cnc(C=Cc3cc(C(=O)Nc4cccc(C(F)(F)F)c4)ccc3C)cn2)cc(N2CCNCC2)n1,92.4%,144% (inactive),–,–
CCN1CCN(Cc2ccc(NC(=O)c3cc(NC(=O)c4cnnc5ccccc45)cc(OC)c3)cc2C(F)(F)F)CC1,94.5%,85.8% (inactive),–,–
C=CC(=O)Nc1cccc(N(C)c2ccnc(Nc3ccc(N4CCN(C)CC4)cc3)n2)c1,95.1%,6.04% (inactive),–,–
COc1cc(NC(=O)c2nccn2C)cc(C(=O)Nc2cccc(C(F)(F)F)c2)c1,91.3%,84.5% (inactive),–,–
CCN1CCN(Cc2ccc(NC(=O)c3cc(NC(=O)c4cncc(-c5cccs5)c4)cc(OC)c3)cc2C(F)(F)F)CC1,101%,88.5% (inactive),–,–
C=CC(=O)Nc1cccc(N2C(=O)N(c3cc(OC)cc(OC)c3)Cc3cnc(NCCCCN(CC)CC)nc32)c1,102%,107% (inactive),–,–
CCN1CCN(Cc2ccc(NC(=O)c3ccc(C)c(NC(=O)c4c[nH]c5cc(C(F)(F)F)ccc5c4=O)c3)cc2C(F)(F)F)CC1,45.6%,4.19% (active),–,–
Cc1ccc([N+](=O)[O-])cc1S(=O)(=O)N(C)N=Cc1c[nH]c2ccc(Br)c[n+]12,93%,3.49% (active),–,–
O=C(Nc1ccc(-c2csc(Nc3cccc(C(F)(F)F)c3)n2)cc1)c1cccc(C(F)(F)F)c1,101%,45.1% (inactive),–,–
CCN1CCN(Cc2ccc(NC(=O)c3ccc(C)c(NC(=O)C(=O)c4c[nH]c5ccccc45)c3)cc2C(F)(F)F)CC1,69.8%,99.9% (inactive),–,–
Cc1c[nH]c(C=C2C(=O)Nc3ccccc32)c1CCC(=O)O,85.5% and 92.1% and 99.1%,58.7% (inactive) and 47.8% (inactive) and 49.4% (inactive),–,–

SMILES,liver cell % of control [1],parasite % of control [1],inhibition [2],fluorescence ratio (interference) [3]
O=C1NN(c2ccccc2)C(=O)C1=Cc1ccc(-c2ccc(Cl)cc2)o1,98.7%,92.2% (inactive),–,–
CCN1CCN(Cc2ccc(NC(=O)c3cc(NC(=O)c4nccnc4N)cc(OC)c3)cc2C(F)(F)F)CC1,98.4%,64.5% (inactive),–,–
C=CC(=O)Nc1cccc(Oc2ccnc(Nc3ccc(N4CCN(C)CC4)cc3)n2)c1,106%,162% (inactive),–,–
CC(C)n1cnc2c(N(C)c3ccccc3)nc(N(CCN(C)C)Cc3ccccc3)nc21,84.5%,24.1% (inactive),–,–
NS(=O)(=O)c1ccc(-c2ccc(C=C3C(=O)Nc4ccccc43)o2)cc1,99.7%,90.6% (inactive),–,–
CCN1C(=O)CCN(C2CCCC2)c2nc(Nc3ccc(C(=O)NC4CCN(C)CC4)cc3OC)ncc21,91.7%,362% (inactive),–,–
COc1ccc(CNc2nc(NCc3ccc(OC)cc3)c3ncn(C4CCCC4)c3n2)cc1,90.6%,265% (inactive),–,–
COc1cc(C(=O)NC2CCN(C)CC2)ccc1Nc1ncc2c(n1)N(Cc1ccccc1)CCC(=O)N2C,97.7%,579% (inactive),–,–
CC(C)Oc1cc(C(=O)N2CCC(N3CCCCC3)CC2)ccc1Nc1nnc(Cl)c(Nc2ccccc2S(C)(=O)=O)n1,98.2%,81.6% (inactive),–,–
Cc1ccc(C(=O)Nc2cccc(C(F)(F)F)c2)cc1NC(=O)c1nccn1C,99.8%,33.1% (inactive),–,–
CC(C)(C)OC(=O)NC(COc1cncc(Br)c1)Cc1c[nH]c2ccccc12 (stereo not given),95.1%,98.7% (inactive),–,–
CCN1CCN(Cc2ccc(NC(=O)c3ccc(C)c(C=Cc4cnc(Nc5cc(N6CCNCC6)nc(C)n5)cn4)c3)cc2C(F)(F)F)CC1,96.8%,369% (inactive),–,–
COc1cc(NC(=O)c2csc(-c3ccncc3)n2)cc(C(=O)Nc2cccc(C(F)(F)F)c2)c1,95.7%,124% (inactive),–,–
Cn1c(C2=C(c3c4n(c5ccccc35)CCC(CN)C4)C(=O)NC2=O)cc2ccccc21 (stereo not given),41.8% and 77.6% and 88.8%,3.36% (inactive) and 70.7% (inactive) and 90.3% (inactive),–,–
CC(C)n1cnc2c(Nc3cccc(Cl)c3)nc(NCCCO)nc21,90.1%,206% (inactive),–,–
COc1cc(NC(=O)c2cnc(N)o2)cc(C(=O)Nc2cccc(C(F)(F)F)c2)c1,87.7%,106% (inactive),–,–
C=CC(=O)Nc1cccc(N2C(=O)N(c3c(Cl)c(OC)cc(OC)c3Cl)Cc3cnc(NCCCCN(CC)CC)nc32)c1,104%,107% (inactive),–,–
NC1=NC(=O)C(=Cc2ccc(-c3ccc(Cl)cc3)o2)S1,97.6%,73.1% (inactive),–,–
CN(c1ccc(OC(F)(F)F)cc1)c1cc(-c2cccc(C(N)=O)c2)ncn1,99.1%,107% (inactive),–,–
C=CC(=O)Nc1ccc(Nc2nc(NC3CCC(N(C)C)CC3)nc3c2ncn3C(C)C)cc1 (stereo not given),57.1%,6.69% (inactive),–,–

SMILES,liver cell % of control [1],parasite % of control [1],inhibition [2],fluorescence ratio (interference) [3]
CC(C)C(CO)Nc1nc(Nc2ccc(C(=O)O)c(Cl)c2)c2ncn(C(C)C)c2n1 (stereo not given),52.3% and 72.3%,13.7% (inactive) and 48.9% (inactive) and 114% (inactive),–,–
O=C(Nc1ccc(-c2csc(Nc3ccccc3)n2)cc1)c1ccccc1,102%,204% (inactive),–,–
O=C(Nc1cccc(-c2csc(Nc3ccc(Cl)cc3)n2)c1)c1ccccc1,90.9%,112% (inactive),–,–
CCN1C(=O)CC(C(C)C)N(C2CCCC2)c2nc(Nc3ccc(C(=O)NC4CCN(C)CC4)cc3OC)ncc21 (stereo not given),102%,87.6% (inactive),–,–
CN(C)CC=CC(=O)Nc1cccc(-c2c[nH]c3ncnc(Oc4ccc(NC(=O)CC(=O)Nc5ccc(F)cc5)cc4F)c23)c1,96.3%,155% (inactive),–,–
O=c1[nH]c2ccccc2c2ncnc(Nc3ccc(OC(F)(F)F)cc3)c12,101%,119% (inactive),–,–
C=CC(=O)Nc1cccc(Oc2cc(Cl)nc3[nH]ccc23)c1,101%,63.5% (inactive),–,–
CCN1CCN(Cc2ccc(NC(=O)c3ccc(C)c(NC(=O)C4=NN(c5ccccc5)C(=O)C4)c3)cc2C(F)(F)F)CC1,101%,72.3% (inactive),–,–
Cc1ccc(C(=O)Nc2cccc(C(F)(F)F)c2)cc1Nc1cnccn1,98.3%,23.7% (inactive),–,–
CC(=O)Nc1ccc(C(C)C(=O)Nc2ncc(C(C)C)s2)cc1 (stereo not given),53.4% and 52.2% and 52.5%,136% (inactive) and 128% (inactive) and 133% (inactive),–,–
COC(=O)c1ccc2c(c1)[nH]c(=O)c1c(Nc3ccc(OC(F)(F)F)cc3)ncnc12,107%,97.4% (inactive),–,–
CCN1CCN(Cc2ccc(NC(=O)c3ccc(C)c(NC(=O)c4csc(-c5ccncc5)n4)c3)cc2C(F)(F)F)CC1,99.6%,126% (inactive),–,–
CCN1CCN(Cc2ccc(NC(=O)c3cc(NC(=O)C4=NN(c5ccccc5)C(=O)C4)cc(OC)c3)cc2C(F)(F)F)CC1,100%,110% (inactive),–,–
C=CCc1cccc(/C=N\NC(=O)CN2CCN(Cc3ccccc3)CC2)c1O,–,–,1% (inactive),0.9 (inactive)
CCOC(=O)N1CCN(/[N+]([O-])=N\Oc2ccc([N+](=O)[O-])cc2[N+](=O)[O-])CC1,–,–,-3% (inactive),1.1 (inactive)
CN(C)c1nc2c(Br)c(Br)c(Br)c(Br)c2[nH]1,–,–,1% (inactive),1 (inactive)
CCN1C(=O)CC(c2ccccc2)N(C2CCCC2)c2nc(Nc3ccc(C(=O)NC4CCN(C)CC4)cc3OC)ncc21 (stereo not given),94.4%,83.8% (inactive),–,–
CC(C)ON([C@@H](C(=O)NO)C(C)C)S(=O)(=O)c1ccc(-c2ccccc2)cc1,–,–,-1% (inactive),0.9 (inactive)
Cc1cc(C(=O)Nc2cc(Nc3ccc4c(C=Cc5ccccn5)n[nH]c4c3)ccc2F)n(C)n1,75.4% and 84.5% and 95.8%,17.4% (inactive) and 18.3% (inactive) and 40.1% (inactive),–,–
NC(=O)c1cccc(-c2cnc(N)c(C(=O)c3cccnc3)n2)c1,101%,179% (inactive),–,–
